Drawing on paper PMC7862700, “An all-to-all approach to the identification of sequence-specific readers for epigenetic DNA modifications on cytosine”, this text covers binding signal for 2 sequences.

Holding throughout (experiment): DAPPL (digital affinity profiling via proximity ligation, sequencing); 10 mM Tris-HCl pH 7.5, 50 mM NaCl, 1 mM DTT, 4% glycerol, room temperature, 30 min; GST-TFs on glutathione beads, 16-mer random dsDNA library, 0.1% formaldehyde crosslink after washing; high values mean tight binding
Settings in all cases: protein: recombinant; tags: N-terminal GST; dsDNA, one strand shown

In assay [1] the target is T1, FLI1 (Homo sapiens, UniProt Q01543 1-452).
T1 sequence: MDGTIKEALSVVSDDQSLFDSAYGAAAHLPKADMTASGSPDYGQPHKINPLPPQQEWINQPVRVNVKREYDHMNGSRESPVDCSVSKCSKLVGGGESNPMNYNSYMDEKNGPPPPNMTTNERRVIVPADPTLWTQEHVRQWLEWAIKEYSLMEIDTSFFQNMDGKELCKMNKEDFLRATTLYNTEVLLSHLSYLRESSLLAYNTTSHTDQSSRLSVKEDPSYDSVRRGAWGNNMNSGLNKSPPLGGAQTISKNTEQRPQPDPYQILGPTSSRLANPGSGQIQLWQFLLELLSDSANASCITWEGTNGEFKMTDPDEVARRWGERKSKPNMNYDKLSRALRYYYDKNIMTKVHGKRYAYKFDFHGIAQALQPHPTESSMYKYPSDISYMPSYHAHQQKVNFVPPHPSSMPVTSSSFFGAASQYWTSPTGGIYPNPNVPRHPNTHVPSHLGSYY
The essentials: (§1)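 Each value of binding signal is a hexamer's read frequency for a factor divided by the same hexamer's frequency in the tag-only sample. Barcoded, bead-captured GST fusions of human transcription factors made in yeast were pooled with that sample and incubated with 200 nmole of a random double-stranded 16-mer DNA library in Tris/NaCl/DTT/glycerol buffer at room temperature for 30 min. Washing, 0.1% formaldehyde crosslinking, proximity ligation, PCR and Illumina NextSeq500 sequencing followed.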

Assay [2] concerns the target T2, ELK1 (Homo sapiens, UniProt P19419 1-428).
T2 sequence: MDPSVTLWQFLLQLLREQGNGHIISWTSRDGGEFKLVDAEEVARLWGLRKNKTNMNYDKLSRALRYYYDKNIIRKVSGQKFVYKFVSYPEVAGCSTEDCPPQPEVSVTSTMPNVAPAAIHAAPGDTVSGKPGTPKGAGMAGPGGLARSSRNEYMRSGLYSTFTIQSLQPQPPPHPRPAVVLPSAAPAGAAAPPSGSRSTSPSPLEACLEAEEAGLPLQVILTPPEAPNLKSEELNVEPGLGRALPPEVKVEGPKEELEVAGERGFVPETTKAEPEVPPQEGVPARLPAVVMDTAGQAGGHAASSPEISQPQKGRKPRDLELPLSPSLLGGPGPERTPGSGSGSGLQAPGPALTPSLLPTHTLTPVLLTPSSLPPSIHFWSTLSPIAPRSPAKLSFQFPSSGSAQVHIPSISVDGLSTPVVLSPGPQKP
The essentials: as §1

In assay [3] the target is T3, GABPA (Homo sapiens, UniProt Q06546 1-454).
T3 sequence: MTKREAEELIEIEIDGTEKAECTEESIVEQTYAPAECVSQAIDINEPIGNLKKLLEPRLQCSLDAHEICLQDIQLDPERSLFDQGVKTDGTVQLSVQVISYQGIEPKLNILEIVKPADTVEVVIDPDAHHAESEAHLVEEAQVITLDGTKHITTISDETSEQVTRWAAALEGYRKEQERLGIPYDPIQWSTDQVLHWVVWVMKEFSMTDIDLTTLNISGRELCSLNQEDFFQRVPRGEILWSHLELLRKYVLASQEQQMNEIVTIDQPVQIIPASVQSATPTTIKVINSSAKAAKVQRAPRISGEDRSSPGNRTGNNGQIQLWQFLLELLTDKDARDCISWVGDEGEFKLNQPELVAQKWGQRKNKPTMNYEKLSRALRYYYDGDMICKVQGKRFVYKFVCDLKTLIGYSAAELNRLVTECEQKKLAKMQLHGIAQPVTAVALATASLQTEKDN
The essentials:
as §1

The target in assay [4] is T4, ERG (Homo sapiens, UniProt P11308 1-479).
T4 sequence: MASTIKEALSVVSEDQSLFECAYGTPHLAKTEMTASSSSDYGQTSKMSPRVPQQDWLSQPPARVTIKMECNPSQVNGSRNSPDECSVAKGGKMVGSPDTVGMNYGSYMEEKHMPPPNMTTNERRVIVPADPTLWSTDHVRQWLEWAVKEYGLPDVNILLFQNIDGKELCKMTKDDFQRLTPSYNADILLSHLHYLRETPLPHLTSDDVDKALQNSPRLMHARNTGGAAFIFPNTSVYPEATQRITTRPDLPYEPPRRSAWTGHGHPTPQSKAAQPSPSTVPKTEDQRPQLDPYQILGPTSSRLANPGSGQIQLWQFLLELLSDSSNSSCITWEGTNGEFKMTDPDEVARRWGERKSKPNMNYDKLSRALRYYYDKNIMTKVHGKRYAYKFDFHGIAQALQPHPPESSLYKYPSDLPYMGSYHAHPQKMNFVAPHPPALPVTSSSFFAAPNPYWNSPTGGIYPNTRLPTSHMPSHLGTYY
In a few lines: as §1

For assay [5], the target named is ELF1 (Homo sapiens, UniProt P32519 1-619). In a few lines: as §1
ELF1, sequence (P32519 whole entry): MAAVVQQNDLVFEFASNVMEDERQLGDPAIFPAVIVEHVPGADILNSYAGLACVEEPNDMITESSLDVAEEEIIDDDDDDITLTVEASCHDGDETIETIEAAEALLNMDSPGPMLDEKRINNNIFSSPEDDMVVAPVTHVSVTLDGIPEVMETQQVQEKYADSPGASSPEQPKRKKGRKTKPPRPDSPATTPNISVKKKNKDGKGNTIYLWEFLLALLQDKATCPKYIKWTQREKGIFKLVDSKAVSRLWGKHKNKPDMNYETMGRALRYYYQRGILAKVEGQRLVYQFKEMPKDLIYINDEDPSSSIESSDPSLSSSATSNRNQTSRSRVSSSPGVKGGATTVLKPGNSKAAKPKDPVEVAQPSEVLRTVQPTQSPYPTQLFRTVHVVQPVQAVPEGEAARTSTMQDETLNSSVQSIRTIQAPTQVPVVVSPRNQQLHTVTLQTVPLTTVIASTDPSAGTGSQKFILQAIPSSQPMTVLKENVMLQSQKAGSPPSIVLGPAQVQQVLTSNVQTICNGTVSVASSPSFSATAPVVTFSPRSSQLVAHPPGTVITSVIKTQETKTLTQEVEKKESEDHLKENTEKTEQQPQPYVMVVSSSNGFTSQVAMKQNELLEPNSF
For assay [6], the target named is T5, EHF (Homo sapiens, UniProt Q9NZC4 1-300).
T5 sequence: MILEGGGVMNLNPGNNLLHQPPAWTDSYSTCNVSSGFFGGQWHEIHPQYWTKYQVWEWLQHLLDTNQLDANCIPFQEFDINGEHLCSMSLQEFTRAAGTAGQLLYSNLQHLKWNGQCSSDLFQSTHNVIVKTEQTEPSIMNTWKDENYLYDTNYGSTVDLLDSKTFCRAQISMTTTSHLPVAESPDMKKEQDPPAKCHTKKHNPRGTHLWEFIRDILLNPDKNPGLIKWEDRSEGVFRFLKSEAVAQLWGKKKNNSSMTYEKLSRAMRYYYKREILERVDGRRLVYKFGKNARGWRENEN
The essentials:
as §1

Assay [7] addresses SPI1 (Homo sapiens, UniProt P17947 1-270). The essentials:
as §1

For assay [8], the target named is SPIB (Homo sapiens, UniProt Q01892 1-262). In a few lines:
as §1

Assay [9] addresses T6, ELK3 (Homo sapiens, UniProt P41970 1-407).
T6 sequence: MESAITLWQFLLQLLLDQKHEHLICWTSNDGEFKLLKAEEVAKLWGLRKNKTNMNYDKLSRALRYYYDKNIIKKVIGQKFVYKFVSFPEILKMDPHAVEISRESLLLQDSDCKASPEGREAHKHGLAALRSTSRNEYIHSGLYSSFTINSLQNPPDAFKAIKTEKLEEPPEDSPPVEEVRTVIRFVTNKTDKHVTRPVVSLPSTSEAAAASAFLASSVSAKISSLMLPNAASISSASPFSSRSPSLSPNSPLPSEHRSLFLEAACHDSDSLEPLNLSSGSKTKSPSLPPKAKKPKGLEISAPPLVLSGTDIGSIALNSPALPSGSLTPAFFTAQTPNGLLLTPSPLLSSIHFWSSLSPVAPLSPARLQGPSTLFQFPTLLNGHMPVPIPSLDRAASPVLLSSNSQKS
In a few lines:
as §1

Assay [10] deals with T7, FEV (Homo sapiens, UniProt Q99581 1-238).
T7 sequence: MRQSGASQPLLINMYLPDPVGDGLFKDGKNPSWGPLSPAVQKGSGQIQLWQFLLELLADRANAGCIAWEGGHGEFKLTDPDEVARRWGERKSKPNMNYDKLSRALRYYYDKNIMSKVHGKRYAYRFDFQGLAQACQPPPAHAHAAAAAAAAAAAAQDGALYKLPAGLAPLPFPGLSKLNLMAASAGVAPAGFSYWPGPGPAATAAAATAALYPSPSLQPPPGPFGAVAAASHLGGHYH
The essentials: as §1

For assay [11], the target named is ETV5 (Homo sapiens, UniProt P41161 1-510). In a few lines: as §1
ETV5, sequence (P41161 whole entry): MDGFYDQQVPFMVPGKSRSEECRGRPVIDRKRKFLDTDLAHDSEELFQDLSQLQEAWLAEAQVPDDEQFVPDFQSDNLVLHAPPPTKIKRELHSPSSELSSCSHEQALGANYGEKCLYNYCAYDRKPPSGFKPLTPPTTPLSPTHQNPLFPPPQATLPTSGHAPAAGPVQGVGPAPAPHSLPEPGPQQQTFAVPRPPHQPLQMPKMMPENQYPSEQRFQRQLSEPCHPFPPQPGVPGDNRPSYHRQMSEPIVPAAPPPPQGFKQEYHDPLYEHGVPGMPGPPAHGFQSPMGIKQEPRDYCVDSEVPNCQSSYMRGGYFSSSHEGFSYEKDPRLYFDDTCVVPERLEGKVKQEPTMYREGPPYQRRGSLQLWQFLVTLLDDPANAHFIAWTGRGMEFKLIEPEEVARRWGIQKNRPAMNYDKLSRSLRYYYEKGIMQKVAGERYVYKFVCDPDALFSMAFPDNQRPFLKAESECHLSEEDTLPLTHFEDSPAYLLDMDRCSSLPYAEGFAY
Assay [12] concerns the target T8, SPIC (Homo sapiens, UniProt Q8N5J4 1-248).
T8 sequence: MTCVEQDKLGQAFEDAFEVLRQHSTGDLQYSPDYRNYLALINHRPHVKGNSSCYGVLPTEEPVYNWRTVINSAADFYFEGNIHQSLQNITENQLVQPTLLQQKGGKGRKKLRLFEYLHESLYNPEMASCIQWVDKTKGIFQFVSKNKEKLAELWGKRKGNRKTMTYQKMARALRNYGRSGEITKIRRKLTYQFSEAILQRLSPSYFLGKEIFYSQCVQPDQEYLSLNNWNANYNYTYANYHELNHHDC
In a few lines:
as §1

Assay [13] deals with ELF4 (Homo sapiens, UniProt Q99607 1-663). The essentials: as §1
ELF4, sequence (Q99607 whole entry): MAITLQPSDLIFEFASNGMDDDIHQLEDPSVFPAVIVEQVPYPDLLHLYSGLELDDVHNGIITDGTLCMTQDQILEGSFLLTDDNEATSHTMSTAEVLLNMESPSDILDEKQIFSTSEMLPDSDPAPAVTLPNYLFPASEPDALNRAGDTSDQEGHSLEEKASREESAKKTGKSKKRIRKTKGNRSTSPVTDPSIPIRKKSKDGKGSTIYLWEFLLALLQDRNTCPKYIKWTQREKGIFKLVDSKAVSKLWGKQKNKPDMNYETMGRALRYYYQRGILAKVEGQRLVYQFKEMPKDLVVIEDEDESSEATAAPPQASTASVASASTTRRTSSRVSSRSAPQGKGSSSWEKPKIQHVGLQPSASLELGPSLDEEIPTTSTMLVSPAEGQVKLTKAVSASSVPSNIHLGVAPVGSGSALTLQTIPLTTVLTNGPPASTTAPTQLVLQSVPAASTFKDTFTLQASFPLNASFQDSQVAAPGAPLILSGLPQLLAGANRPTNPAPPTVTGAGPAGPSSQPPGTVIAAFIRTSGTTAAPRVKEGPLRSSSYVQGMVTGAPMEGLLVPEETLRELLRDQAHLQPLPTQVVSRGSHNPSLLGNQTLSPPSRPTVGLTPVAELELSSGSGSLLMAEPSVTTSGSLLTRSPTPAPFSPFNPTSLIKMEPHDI
The target of assay [14] is T9, ELK4 (Homo sapiens, UniProt P28324-2 1-405).
T9 sequence: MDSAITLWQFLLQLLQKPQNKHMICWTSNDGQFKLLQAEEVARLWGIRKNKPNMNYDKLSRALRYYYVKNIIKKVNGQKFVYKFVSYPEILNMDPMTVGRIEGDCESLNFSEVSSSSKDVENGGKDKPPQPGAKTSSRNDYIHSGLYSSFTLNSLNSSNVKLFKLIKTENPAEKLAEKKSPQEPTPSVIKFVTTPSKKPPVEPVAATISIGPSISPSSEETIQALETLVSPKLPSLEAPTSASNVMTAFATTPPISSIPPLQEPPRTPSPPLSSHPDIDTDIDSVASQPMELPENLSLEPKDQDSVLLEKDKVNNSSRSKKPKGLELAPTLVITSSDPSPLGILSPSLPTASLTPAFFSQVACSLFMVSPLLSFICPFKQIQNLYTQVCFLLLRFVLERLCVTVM
In a few lines:
as §1

Assay [15] has as its target T10, ETV2 (Homo sapiens, UniProt O00321 1-342).
T10 sequence: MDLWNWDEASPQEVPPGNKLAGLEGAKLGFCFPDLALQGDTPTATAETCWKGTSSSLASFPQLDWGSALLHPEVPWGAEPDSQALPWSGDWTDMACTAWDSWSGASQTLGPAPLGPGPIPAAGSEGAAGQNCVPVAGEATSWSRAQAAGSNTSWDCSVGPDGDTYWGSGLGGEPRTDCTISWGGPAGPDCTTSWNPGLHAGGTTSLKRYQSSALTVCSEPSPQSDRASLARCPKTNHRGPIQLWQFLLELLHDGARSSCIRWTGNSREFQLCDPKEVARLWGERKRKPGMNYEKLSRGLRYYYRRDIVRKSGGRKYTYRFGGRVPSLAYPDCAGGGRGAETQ
The essentials: as §1

Assay [16] has as its target T11, ELF3 (Homo sapiens, UniProt P78545 1-371).
T11 sequence: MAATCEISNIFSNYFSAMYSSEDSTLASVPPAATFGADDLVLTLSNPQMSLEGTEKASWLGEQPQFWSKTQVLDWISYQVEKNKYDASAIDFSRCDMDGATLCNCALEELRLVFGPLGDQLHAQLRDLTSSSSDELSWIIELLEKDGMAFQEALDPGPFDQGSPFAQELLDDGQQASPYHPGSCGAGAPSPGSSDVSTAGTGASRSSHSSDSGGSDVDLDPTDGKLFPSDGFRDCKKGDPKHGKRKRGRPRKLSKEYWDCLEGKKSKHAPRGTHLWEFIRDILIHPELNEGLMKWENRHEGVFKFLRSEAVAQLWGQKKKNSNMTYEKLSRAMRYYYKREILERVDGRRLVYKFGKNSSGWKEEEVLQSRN
The essentials:
as §1

For assay [17], the target named is ETV1 (Homo sapiens, UniProt P50549 1-477). In a few lines:
as §1

ETV1, sequence (P50549 whole entry): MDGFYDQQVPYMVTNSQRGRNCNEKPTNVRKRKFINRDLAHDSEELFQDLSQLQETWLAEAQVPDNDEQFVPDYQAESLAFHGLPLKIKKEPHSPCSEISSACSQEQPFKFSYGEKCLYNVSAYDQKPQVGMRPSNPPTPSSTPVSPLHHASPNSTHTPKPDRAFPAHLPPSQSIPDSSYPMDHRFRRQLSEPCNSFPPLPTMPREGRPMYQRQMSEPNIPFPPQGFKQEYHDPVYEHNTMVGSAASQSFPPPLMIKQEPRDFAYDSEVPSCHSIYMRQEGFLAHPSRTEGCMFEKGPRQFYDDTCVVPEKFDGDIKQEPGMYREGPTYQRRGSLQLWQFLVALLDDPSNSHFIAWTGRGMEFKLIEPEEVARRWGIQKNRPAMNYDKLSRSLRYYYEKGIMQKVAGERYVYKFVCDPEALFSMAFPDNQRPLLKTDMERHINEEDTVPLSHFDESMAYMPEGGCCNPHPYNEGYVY
SPIB, sequence (Q01892 whole entry): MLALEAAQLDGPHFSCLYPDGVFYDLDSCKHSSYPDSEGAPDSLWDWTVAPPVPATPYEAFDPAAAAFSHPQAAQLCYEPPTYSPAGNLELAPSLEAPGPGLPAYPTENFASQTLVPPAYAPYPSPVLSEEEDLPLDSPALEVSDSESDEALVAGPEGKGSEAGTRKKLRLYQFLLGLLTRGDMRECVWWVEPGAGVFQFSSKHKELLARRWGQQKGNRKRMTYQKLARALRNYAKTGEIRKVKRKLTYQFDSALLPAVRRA

ACACAA: the binding signal was 1.14 fold enrichment (6-mer frequency, TF over GST control) in assay [1]; 1.17 fold enrichment (6-mer frequency, TF over GST control) in [2]; 1.12 fold enrichment (6-mer frequency, TF over GST control) in [3]; 1.17 fold enrichment (6-mer frequency, TF over GST control) in [4]; 1.23 fold enrichment (6-mer frequency, TF over GST control) in assay [5]; 1.21 fold enrichment (6-mer frequency, TF over GST control) in [6]. Further, the binding signal in assay [7] was 1.17 fold enrichment (6-mer frequency, TF over GST control); in assay [8], 1.21 fold enrichment (6-mer frequency, TF over GST control); in [9] it was 1.19 fold enrichment (6-mer frequency, TF over GST control); in assay [10], 1.17 fold enrichment (6-mer frequency, TF over GST control); in assay [11], 1.19 fold enrichment (6-mer frequency, TF over GST control); in [12], 1.22 fold enrichment (6-mer frequency, TF over GST control). The binding signal in [13] was 1.17 fold enrichment (6-mer frequency, TF over GST control); in [14], 1.05 fold enrichment (6-mer frequency, TF over GST control); in assay [15], 1.1 fold enrichment (6-mer frequency, TF over GST control); in [16], 1.11 fold enrichment (6-mer frequency, TF over GST control); in assay [17], 1.14 fold enrichment (6-mer frequency, TF over GST control).

Take GTATAC: the binding signal in [1] was 1.28 fold enrichment (6-mer frequency, TF over GST control); in [2] it was 1.3 fold enrichment (6-mer frequency, TF over GST control); in assay [3], 1.32 fold enrichment (6-mer frequency, TF over GST control); in assay [4], 1.24 fold enrichment (6-mer frequency, TF over GST control); in assay [5] it was 1.18 fold enrichment (6-mer frequency, TF over GST control); in assay [6] it was 1.22 fold enrichment (6-mer frequency, TF over GST control). The binding signal was 1.18 fold enrichment (6-mer frequency, TF over GST control) in [7]; 1.27 fold enrichment (6-mer frequency, TF over GST control) in assay [8]; 1.28 fold enrichment (6-mer frequency, TF over GST control) in assay [9]; 1.2 fold enrichment (6-mer frequency, TF over GST control) in assay [10]; 1.24 fold enrichment (6-mer frequency, TF over GST control) in assay [11]; 1.2 fold enrichment (6-mer frequency, TF over GST control) in assay [12]. The binding signal in assay [13] was 1.3 fold enrichment (6-mer frequency, TF over GST control); in assay [14] it was 1.29 fold enrichment (6-mer frequency, TF over GST control); in assay [15] it was 1.1 fold enrichment (6-mer frequency, TF over GST control); in assay [16] it was 1.18 fold enrichment (6-mer frequency, TF over GST control); in assay [17], 1.31 fold enrichment (6-mer frequency, TF over GST control).
